Data as given in PubChem BioAssay (NCI).
This is part of a sample that, as a whole, favours compounds with a hit. Of some 79,000 tested, about 15% had one in any assay. Active and inactive are the calls of the source. Rule as the data show it: active = growth inhibition above about 70%; inactive = the rest.

Experiments:
[1] = NCI Yeast Anticancer Drug Screen. Data for the rad50 strain (AID 155);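 also: 0% = growth of vehicle-only cultures of the same strain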; conditions: S. cerevisiae rad50 strain growth inhibition, active compounds read high
Summary of the method: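 A DNA repair-deficient yeast mutant serves as the test organism; compound-induced growth inhibition is calculated against vehicle-treated cells.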

[2] = NCI Yeast Anticancer Drug Screen. Data for the mec2-1 strain (AID 157); conditions: S. cerevisiae mec2-1 strain, active compounds read high
Summary of the method: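 Readout is yeast growth inhibition, normalised to vehicle-treated controls, in the mec2-1 strain exposed to compound.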

[3] = NCI Yeast Anticancer Drug Screen. Data for the sgs1 mgt1 strain (AID 161);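 also: 0% = growth of cultures given vehicle only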; conditions: S. cerevisiae sgs1 mgt1 strain, active compounds read high
Summary of the method: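 Growth of a repair-deficient yeast mutant was monitored after compound treatment and expressed as inhibition relative to vehicle-treated cultures.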

[4] = NCI Yeast Anticancer Drug Screen. Data for the cln2 rad14 strain (AID 165);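 also: 0% = growth equal to vehicle treated cultures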; conditions: S. cerevisiae cln2 rad14 strain, active compounds read high
Summary of the method: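 Relative to vehicle controls, growth inhibition of compound-treated cln2 rad14 yeast was recorded.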

[5] = NCI Yeast Anticancer Drug Screen. Data for the bub3 strain (AID 167); conditions: S. cerevisiae bub3 mutant strain, active compounds read high
Summary of the method: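 Inhibition values come from growth of compound-treated mutant yeast normalised to vehicle-treated controls.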

[6] = NCI Yeast Anticancer Drug Screen. Data for the mlh1 rad18 strain (AID 175); conditions: S. cerevisiae mlh1 rad18 strain growth inhibition, active compounds read high
Summary of the method: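 Test agents were incubated with a yeast strain of defined genotype (DNA damage repair defect). Inhibition of growth was derived by comparison with vehicle-exposed cultures.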

[7] = at 5.0 µM (retest, dose inferred, filed as 0.5)
[8] = at 50.0 µM (retest, dose inferred, filed as 5.0)

Measured: growth inhibition

Cc1ccc(S(=O)(=O)Oc2ccc3oc4c(CO)ccc(NCCN(C)C)c4c(=O)c3c2)cc1
active: [3]; at 50.0 µM 97.8%
inactive: [1]; [7] 3% | [1]; [8] 5% | [1]; at 50.0 µM 16.6% | [2]; [7] 0% | [2]; [8] -32% | [2]; at 50.0 µM -17.6% | [3]; [7] 2% | [3]; [8] 16% | [4]; [7] 1% | [4]; [8] 7% | [4]; at 50.0 µM -2.35% | [5]; [7] 3% | [5]; [8] 4% | [5]; at 50.0 µM -9.25% | [6]; [7] 3% | [6]; [8] 14% | [6]; at 50.0 µM 43%

Cc1nc(N)sc1N=Nc1cccc(Cl)c1Cl
inactive: [1]; [7] -5% | [1]; [8] 39% | [2]; [7] -8% | [2]; [8] 56% | [2]; at 50.0 µM 50.4% | [3]; [7] 3% | [3]; at 50.0 µM 66.2% | [4]; [7] 0% | [4]; [8] 4% | [4]; at 50.0 µM 53.8% | [5]; [7] -2% | [5]; [8] 23% | [6]; [7] 21%
active: [1]; at 50.0 µM 71.5% | [3]; [8] 70% | [5]; at 50.0 µM 75.8% | [6]; [8] 79% | [6]; at 50.0 µM 84.2%

COCCCNC(=S)N/N=C/c1cc(Cl)cc(Cl)c1O
inactive: [1]; [7] 21% | [2]; [7] 15% | [3]; [7] 27% | [4]; [7] 10% | [4]; at 50.0 µM 48.7% | [5]; [7] 4% | [6]; [7] 13%
active: [1]; [8] 75% | [1]; at 50.0 µM 92.5% | [2]; [8] 81% | [2]; at 50.0 µM 89.3% | [3]; [8] 94% | [3]; at 50.0 µM 93.6% | [4]; [8] 77% | [5]; [8] 83% | [5]; at 50.0 µM 80.7% | [6]; [8] 93% | [6]; at 50.0 µM 85.2%

CCCCCCCCCCCCCCCCCO
active: [1]; at 50.0 µM 71% | [5]; at 50.0 µM 75.2%
inactive: [1]; [7] -4% | [1]; [8] 6% | [2]; [7] -3% | [2]; [8] -7% | [2]; at 50.0 µM 63.3% | [3]; [7] -3% | [3]; [8] 7% | [3]; at 50.0 µM 50% | [4]; [7] -1% | [4]; [8] -5% | [4]; at 50.0 µM -15.6% | [5]; [7] 10% | [5]; [8] 8%

Cc1ccc(N=C=C(c2ccccc2)c2ccccc2)cc1
active: [3]; [8] 70%
inactive: [1]; [7] 12% | [1]; [8] 46% | [1]; at 50.0 µM 67.5% | [2]; [7] 26% | [2]; [8] 39% | [2]; at 50.0 µM 59.3% | [3]; [7] 17% | [3]; at 50.0 µM 65.8% | [4]; [7] 9% | [4]; [8] 35% | [4]; at 50.0 µM 48% | [5]; [7] 28% | [5]; [8] 58% | [5]; at 50.0 µM 67.2%

CC(=O)c1c2c(cc3c1CC1(C3)Cc3ccc4c(c3C1=O)CCC4)CCC2 (stereo unspecified)
inactive: [1]; [7] 3% | [1]; [8] 1% | [1]; at 50.0 µM -0.85% | [2]; [7] 7% | [2]; [8] 5% | [2]; at 50.0 µM 17.2% | [3]; [7] 18% | [3]; [8] 7% | [3]; at 50.0 µM 5.75% | [4]; [7] 15% | [4]; [8] 16% | [4]; at 50.0 µM 6.8% | [5]; [7] 12% | [5]; [8] 39% | [5]; at 50.0 µM 55.2%

Cc1ccsc1/C=N/Nc1ccc2ccccc2n1
inactive: [1]; [7] 30% | [2]; [7] 20% | [2]; at 50.0 µM 59.5% | [3]; [7] 44% | [4]; [7] 47% | [4]; at 50.0 µM 50.6% | [5]; [7] 42%
active: [1]; [8] 72% | [1]; at 50.0 µM 78% | [2]; [8] 74% | [3]; [8] 97% | [3]; at 50.0 µM 86.8% | [4]; [8] 91% | [5]; [8] 95% | [5]; at 50.0 µM 79%

C=C1C(=O)O[C@H]2[C@H](OC(C)=O)[C@@H](C)CCC/C(C)=C/CC[C@@]3(C)O[C@@H]3C[C@@H]12
inactive: [1]; [7] 14% | [2]; [7] 17% | [3]; [7] 20% | [4]; [7] 3% | [5]; [7] 3% | [6]; [7] 22%
active: [1]; [8] 99% | [1]; at 50.0 µM 91.9% | [2]; [8] 99% | [2]; at 50.0 µM 94.2% | [3]; [8] 98% | [3]; at 50.0 µM 92.8% | [4]; [8] 95% | [4]; at 50.0 µM 91.1% | [5]; [8] 98% | [5]; at 50.0 µM 93% | [6]; [8] 99% | [6]; at 50.0 µM 92.3%

Cc1cc(-c2ccccc2)nc2nc3ccccc3n12
inactive: [1]; [7] 2% | [1]; [8] 30% | [1]; at 50.0 µM 7.95% | [2]; [7] 16% | [2]; [8] 21% | [2]; at 50.0 µM 5.8% | [3]; [7] -11% | [3]; [8] 67% | [3]; at 50.0 µM 12.4% | [4]; [7] 14% | [4]; [8] 43% | [4]; at 50.0 µM -30.7% | [5]; [7] 21% | [5]; at 50.0 µM 29.2% | [6]; [7] -6% | [6]; [8] 45% | [6]; at 50.0 µM 31.6%
active: [5]; [8] 82%

CN(C)c1nc(=NCc2ccccc2)ss1
active: [3]; [8] 77% | [3]; at 50.0 µM 72.5% | [5]; [8] 76% | [6]; [8] 82%
inactive: [1]; [7] -7% | [1]; [8] 46% | [1]; at 50.0 µM 66.9% | [2]; [7] -5% | [2]; [8] 38% | [2]; at 50.0 µM 54.7% | [3]; [7] 19% | [4]; [7] 8% | [4]; [8] 48% | [4]; at 50.0 µM 36.6% | [5]; [7] 0% | [5]; at 50.0 µM 59% | [6]; [7] 5% | [6]; at 50.0 µM 50.1%

CC(C)(C)N/N=C(\C(=O)NC1=C(Cl)C(=O)c2ccccc2C1=O)C1C=CCS1(=O)=O (stereo unspecified)
inactive: [1]; [7] 7% | [2]; [7] -10% | [2]; [8] 65% | [3]; [7] -4% | [3]; at 50.0 µM 68.4% | [4]; [7] -26% | [4]; [8] 48% | [4]; at 50.0 µM 31.3% | [5]; [7] 0% | [6]; [7] 15% | [6]; at 50.0 µM 61.5%
active: [1]; [8] 89% | [1]; at 50.0 µM 90.2% | [2]; at 50.0 µM 72.3% | [3]; [8] 86% | [5]; [8] 92% | [5]; at 50.0 µM 84% | [6]; [8] 81%
